We go through twelve compounds from PubChem BioAssay (NCATS).

Molecules are shown by their SMILES. Results filed as inconclusive are left out. Values without a mark were called inactive. Activity calls are given as the source filed them. The call rests on the fitted dose curve; in most records, active means well fitted inhibition curve with a large enough effect; inconclusive means small, poorly fitted or top-dose-only effect; inactive means flat fitted curve, though single readings scatter.
On the % scale 0 is the no-effect control and ±100 the full control effect; potency means the concentration at half of the fitted maximal effect.

In the assay the test system is HEK293. The experiment in a line: Cytotoxic Profiling of Annotated Libraries Using Quantitative High-Throughput Screening (AID 1296008). Further: nearly all actives have a fitted effect of over 60% in size. Conditions: Five cell lines viability, CellTiter-Glo ATP luminescence, 48-72 h; max response: stronger effect = lower value. The method, boiled down:
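Cells exposed to compounds for 48 or 72 hr at 37 degrees Celsius. Viability read as ATP-coupled luminescence with CellTiter-Glo after 10 min at room temperature.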
In general terms: In ATP-based viability assays light output follows the ATP content of the culture.
As to `Cn1ncc(Cl)c1-c1cc(C(=O)N[C@H](CN)Cc2cccc(F)c2)sc1Cl`, the Potency is 1.3 µM (active).
Same read-out and setting: the figure for `Cc1c[nH]c2ncnc(N3CCC(CN)(C(=O)Nc4cccc(OC(=O)N(C)C)c4)CC3)c12` is 3.66 µM (active); for `CC(OC1OCCN(Cc2n[nH]c(=O)[nH]2)C1c1ccc(F)cc1)c1cc(C(F)(F)F)cc(C(F)(F)F)c1` (configuration not stated) it is 11.6 µM (active); for `Nc1cccc(CNC(=O)c2ccc(Oc3ccc(OCc4cccc(F)c4)cc3)nc2)c1` it is 11.6 µM (active).
The same measure, in the same setting: with `C[C@H](Oc1cc(-c2cnn(C3CCNCC3)c2)cnc1N)c1c(Cl)ccc(F)c1Cl` the figure was 9.2 µM (active); with `C=C1CC2[C@@]3(C)C=CC(=O)C(C)(C)C3=C(O)C(=O)[C@@]2(C)C2(C(=O)OC)C(=O)C(C)OC(=O)[C@@]12C` (some centres not stated), 7.96 µM (active).
As for `N#CC(CCCN1CCC(O)(c2ccc(Cl)cc2)CC1)(c1ccccc1)c1ccccc1`, the max response was -108%.
For `CCCc1cc(C)[nH]c(=O)c1CNC(=O)c1cc(-c2ccnc(N3CCN(C)CC3)c2)cc2c1cnn2C(C)C`, the Potency was 8.2 µM (active).
Still for that read-out and setting: with `CC(=O)OC1[C@H]2[C@@H](C[C@@H](C)[C@@H]3C=CC(=O)[C@@]13C)OC(=O)[C@@H]2C` (some centres not stated) the figure was 16.4 µM (active); with `C=CS(=O)(=O)NC1CCN(C(=O)CNc2cc(I)c(Cl)cc2OC)CC1`, 8.2 µM (active); with `C=C1CC(=O)C2OC2(C)CC2OC(=O)C(=C)C2C(O)C1OC(=O)/C(C)=C\C` (configuration not stated), 6.4 µM (active).
The same measure, in the same setting: with `C=C(C=O)[C@]1(O)C[C@@]2(C)C(=CC1=O)C=C[C@H](OC(=O)/C=C/C=C/[C@H](C)CC)[C@@H]2C` the figure was 3.99 µM (active).
